Consider 91 molecules from PubChem BioAssay AID540308 (The Scripps Research Institute Molecular Screening Center, 2011).

About 3,500 (0.97%) of roughly 360,000 compounds were called active. The list comes from a sample in which actives are over-represented; it also holds similar structures and randomly drawn compounds. Values without a mark were called inactive.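 How the source made its calls: active means activation above a per-plate cutoff, the mean activation of sample wells on that plate plus 3 SD (cut at about 8% in these data); inactive means the rest.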

The assay deals with Melanocortin receptor 4 (Homo sapiens) (UniProt P32245). Put plainly: activators of MC4R beta-arrestin recruitment – cell-based, luminescence, agonist arm of biased-ligand search, primary screen (AID 540308). Particulars: U2OS MC4R beta-arrestin complementation, at 8.9 µM, stronger effect = higher value, percent of melanotan II response, DMSO zero. For orientation: Activated receptors often draw arrestin, which recruitment assays turn into a signal.
Chain of Melanocortin receptor 4 (Homo sapiens) (P32245 whole entry, looked up): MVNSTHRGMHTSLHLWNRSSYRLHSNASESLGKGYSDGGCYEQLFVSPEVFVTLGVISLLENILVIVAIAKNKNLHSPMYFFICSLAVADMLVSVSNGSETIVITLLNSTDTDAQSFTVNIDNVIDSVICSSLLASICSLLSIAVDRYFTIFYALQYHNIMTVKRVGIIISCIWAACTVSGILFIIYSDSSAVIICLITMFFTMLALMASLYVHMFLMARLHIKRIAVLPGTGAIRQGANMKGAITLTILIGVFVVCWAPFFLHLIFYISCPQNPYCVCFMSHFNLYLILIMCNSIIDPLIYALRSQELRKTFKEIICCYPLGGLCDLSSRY
On to `COc1ccc(C(C)(O)c2nc(-c3ccc(C)c(C)c3)cs2)cc1` (stereo unspecified), for which the activation was 0.79%.

On to `CNc1cncc(-c2ccc(NS(C)(=O)=O)cc2)n1`, for which the activation was -1.66%.

In the case of `CC(=O)c1cccc(-c2cnc3c(NC=O)cc(-c4ccccc4Oc4ccccc4)cn23)c1`, the activation is 3.06%.

With `CC1(Oc2ccc(Cl)cc2)CCN(Cc2csc3ccccc23)C1` (stereo unspecified), the activation is 5.74%.

`CCc1ccc(CN(C)C(=O)C2CCC(=O)N(Cc3cccc(OC)c3)C2)nc1` (stereo unspecified): the activation is -1.43%.

As for `O=C(CSc1nc2ccccc2c(=O)[nH]1)Nc1nc(-c2ccc(Br)cc2)cs1`, the activation was 0.03%.

For the molecule `O=C(CN1CCOCC1)N/N=C/c1ccc(-c2ccc(Br)cc2)o1`, the activation was -3.54%.

On to `O=C(Nc1ccc2oc(-c3ccccc3F)nc2c1)c1ccco1`, for which the activation was -1.85%.

Regarding `COC(=O)c1cc(OCC(=O)NC2CCCc3ccccc32)cc(C(=O)OC)c1` (stereo unspecified), the activation is -1.2%.

`O=C(NC(c1ccc(Cl)cc1)c1cnccn1)C1CCN(Cc2ccc(Cl)cc2)CC1` (stereo unspecified): the activation is -0.34%.

In the case of `COc1ccc(C)c(Cn2c(-c3nonc3N)nc3ccccc32)c1`, the activation was 12.1% (active).

Consider `CC[C@]1(C(=O)OC)[C@H]2C(=O)N(Cc3ccccc3)C(=O)[C@H]2[C@H]2CN=C(SCc3ccccc3)N21`, for which the activation is -0.47%.

`O=C(NCCNc1ccc([N+](=O)[O-])cc1)c1cccc2c(Br)cccc12`: the activation was 8.32% (active).

Take `COc1ccc(C(C)(NC(C)=O)c2nc(-c3ccc(S(C)(=O)=O)cc3)cs2)cc1` (stereo unspecified): the activation was -1.32%.

Regarding `CC(=O)Nc1ccc(NC(=O)c2sc3nc4c(c(-c5ccc(C)cc5)c3c2N)CCC4)cc1`, the activation was 11.7% (active).

For the molecule `CCOC(=O)c1cc(=O)c2ccc(OCc3ccccc3)cc2o1`, the activation is -0.49%.

Consider `N#Cc1ccccc1CN1C(=O)S/C(=C/c2cccn2-c2cccc(C(=O)O)c2)C1=O`, for which the activation was 1.23%.

In the case of `CN(C)CCCN(C(=O)c1ccc(S(=O)(=O)N2CCCCCC2)cc1)c1nc2ccc(Br)cc2s1`, the activation is 9.74% (active).

Consider `CCOc1ccc(NC(=O)COc2ccc(C(=O)NC3CCCc4ccccc43)cc2OC)cc1` (stereo unspecified), for which the activation is 9.26% (active).

As for `N#Cc1cccc(NC(=O)c2cc(C3CCCCN3C(=O)CCc3ccccc3)on2)c1` (stereo unspecified), the activation is -1.43%.

In the case of `CCN1CCC2(CC1)N=C(c1ccc(F)cc1)C(=S)N2C(=O)c1ccc(C)cc1`, the activation was 11.5% (active).

`COc1ccc(-c2[nH]ncc2/C=N/NC(=O)c2cc(Br)ccc2O)c(OC)c1`: the activation is 0.86%.

Take `Cc1ccccc1C(=O)N1CCN(c2ccc(NC(=O)c3cccs3)cc2)CC1`: the activation was -4.77%.

As for `C#CCNC(=O)[C@H](Cc1ccc(C(=O)c2ccccc2)cc1)NC(=O)OC(C)(C)C`, the activation was -0.75%.

Turning to `COc1cc(C(O)c2nc(-c3cnn(C)c3)cs2)ccc1F` (stereo unspecified), the activation was -1.52%.

`CC1(C(=O)Nc2cccc3c2CCCC3)CCN1C(=O)CCc1ccc(Cl)cc1Cl` (stereo unspecified): the activation is 1.71%.

As to `Cc1ccc(Nc2nc(N)nc(CSc3nnc(C)s3)n2)cc1`, the activation is -0.99%.

On to `COc1ccc(-c2cc(NC=O)c3ncc(-c4cccc(C(=O)N(C)C)c4)n3c2)c(OC)c1`, for which the activation was 5.89%.

Take `CCN1CCN(CCNC(=O)c2ccc(/C=C3/Sc4ccccc4N(Cc4cccc(C)c4)C3=O)cc2)CC1`: the activation was 13.8% (active).

In the case of `COc1ccc2oc(-c3cccc(NC(=O)CSc4ccc(Cl)cc4)c3)nc2c1`, the activation was 5.84%.

As for `COc1ccc(OC)c(NC(=O)C2(C)CCN2C(=O)Cc2ccccc2)c1` (stereo unspecified), the activation is -0.64%.

For `CC(C)NC(=O)C1(C)CCCCCN1C(=O)c1ccc(-c2ccccc2)cc1` (stereo unspecified), the activation is -1.12%.

On to `CNc1cnc(-c2cc(OC)c(OC)c(OC)c2)cn1`, for which the activation was 0.24%.

As for `Cc1ccc(CCC(=O)Nc2ncc(Cc3cc(Cl)ccc3Cl)s2)o1`, the activation is 10.3% (active).

Regarding `CCc1nc2c(OCCOc3ccccc3)cccn2c1N(C)C(=O)c1ccccc1F`, the activation was -0.99%.

With `COc1ccccc1CNC(=O)c1cc(-c2cc(F)ccc2OC)n[nH]1`, the activation is 1.31%.

`Cc1ccccc1-c1csc(C(O)c2cccc(Cl)c2)n1` (stereo unspecified): the activation was -1.62%.

As to `COc1ccc(NC(=O)C2(C)Cc3c(-c4cccc(NC(C)=O)c4)ccnc3O2)cc1OC` (stereo unspecified), the activation was -2.08%.

With `Cc1cc(Cl)ccc1-c1nc(NCCN(C)C)nc2ccsc12`, the activation is -0.54%.

In the case of `Cc1ccc(CNC(=O)Nc2nnc([C@H]3C[C@H](O)[C@@H](CO)O3)s2)cc1`, the activation was -0.78%.

As to `O=C(c1cn(-c2ccccc2)nc1-c1cccnc1)N1CCN(S(=O)(=O)c2ccccc2F)CC1`, the activation is -2.08%.

As for `CC1(Oc2cccc(F)c2)CCN(Cc2ccccc2OC(F)F)C1` (stereo unspecified), the activation is -1.66%.

In the case of `COc1ccc(NC(=O)C2Cc3c(-c4ccc(Cl)cc4)ccnc3O2)cc1` (stereo unspecified), the activation was 2.27%.

With `CCCC(=O)N1CCC1(C)C(=O)NCc1ccc(C(C)C)cc1` (stereo unspecified), the activation was 1.64%.

Regarding `COc1ccccc1Cn1c(CO)nc2ccccc21`, the activation is 1.82%.

For `CC(C)(C)c1nnc2sc(SCC(O)=C(C#N)c3nc4ccccc4[nH]3)nn2c1=O`, the activation is -0.79%.

As for `O=C(c1cc(C2CCCCN2S(=O)(=O)c2ccccc2)on1)N1CCOCC1` (stereo unspecified), the activation was 0.01%.

As for `CC1(C(=O)NS(=O)(=O)c2ccc3ccccc3c2)CCN1C(=O)C1(c2ccc(Cl)cc2)CCC1` (stereo unspecified), the activation was -0.24%.

Consider `COc1ccc(S(=O)(=O)N2CCOC2CNC(=O)C(=O)NCc2ccncc2)cc1C` (stereo unspecified), for which the activation is 0.29%.

In the case of `CCn1c(CNC(=O)c2ccco2)nnc1SCC(=O)Nc1cccc(F)c1`, the activation was 2.05%.

`Cc1ccc(C(=O)Nc2c(C#N)c(C)c(C)n2Cc2ccccc2)cc1`: the activation is 0.7%.

`CCCCNc1c(-c2cccc(Sc3ccc(OC)cc3)c2)nc2ccccn12`: the activation is 13.9% (active).

Turning to `COc1ccccc1N1CCN(c2ncnc3sc(C)c(-c4ccccc4)c23)CC1`, the activation is 2.5%.

With `Cc1ccccc1OCC(=O)Nc1nc(C)c(C(=O)N(C)C)s1`, the activation is -2.42%.

Consider `CCc1nc2ccc(C(=O)NCCNC(C)=O)cn2c1N(CC)Cc1cccc(Br)c1`, for which the activation was -0.75%.

`O=C(Nc1ccc2oc(-c3ccc4ccccc4c3)nc2c1)c1cccs1`: the activation was 14.3% (active).

Consider `NC(N)=Nc1nc(-c2ccccc2)c2cc(Cl)ccc2n1`, for which the activation was 9.69% (active).

As for `Cc1ccnc(N2C(=O)c3ccc([N+](=O)[O-])cc3C2=O)c1`, the activation was -1.22%.

Turning to `COc1ccc(OCc2cc(C(=O)NCC3(C)COC3)no2)c(Cl)c1`, the activation was -0.53%.

Take `CCOc1ccc(Cl)cc1-c1cc(C(=O)NCc2cccs2)[nH]n1`: the activation was 1.31%.

Consider `CC1(C(=O)NS(=O)(=O)c2cccs2)CCN1C(=O)Cc1ccc(-c2ccccc2)cc1` (stereo unspecified), for which the activation was 1.02%.

As to `Cc1nc2c(OCC(=O)C(C)(C)C)cccn2c1N(C)Cc1cccs1`, the activation is -0.1%.

With `CC(C)OC(=O)c1ccc(NCc2cc(O)ccc2O)cc1Cl`, the activation was -0.65%.

On to `COc1cc(/C=C2\Oc3ccc(C#Cc4ccc(O)cc4)cc3C2=O)cc(OC)c1`, for which the activation was 10.2% (active).

For the molecule `Cc1ccc2nc(-c3ccncc3)cc(C(=O)Nc3ccncc3)c2c1`, the activation was 10.5% (active).

`COc1ccc(-c2coc3c(C(=O)NC(C)C)cccc23)c(C)c1`: the activation was 0.44%.

Regarding `CC(=O)c1ccc(Nc2nc(C(N)c3ccccc3)cs2)cc1` (stereo unspecified), the activation is 1.43%.

Turning to `COc1ccc(CC(N)c2csc(NC(=O)Nc3ccc(C(C)C)cc3)n2)cc1` (stereo unspecified), the activation was 4.05%.

Turning to `O=C(/C=C/c1ccccc1)Nc1nnc(SCC(=O)c2ccc3ccccc3c2)s1`, the activation is -0.51%.

Regarding `CC(=O)Nc1cncc(-c2ccccc2CO)n1`, the activation is -1.61%.

Take `COc1ccc(NC(=O)CN(C)C(=O)c2cc(-c3ccc(C)o3)nc3ccccc23)cc1`: the activation is -0.83%.

Regarding `CN(C)CCNC(=O)c1ccc(-c2cn3c(-c4ccc(Oc5ccccc5)cc4)cnc3cn2)cc1`, the activation was 1.4%.

For the molecule `O=C(NCc1cccnc1)c1cc(C2CCCN(C(=O)C3CCCCC3)C2)on1` (stereo unspecified), the activation was 0.25%.

For `COc1ccc(CNC(=O)c2ccc(Br)s2)cc1OC`, the activation was -3.45%.

`CC1(C(=O)NS(=O)(=O)c2ccc(C#N)cc2)CCN1C(=O)CC1CCCC1` (stereo unspecified): the activation is -0.26%.

On to `COc1ccc(CNC(=O)c2nnn(CC(=O)Nc3cc(C)cc(C)c3)c2N)cc1`, for which the activation is 0.3%.

`CC(C)c1ccc2c(c1)c(SC(C)(C)C)c(CC(C)(C)C(=O)O)n2Cc1ccc(Cl)cc1`: the activation was 15.9% (active).

Take `CCc1nc2ccc(C(=O)N(C)CCN(C)C)cn2c1N(CC)CCOC`: the activation was -1.01%.

`CC1(C(=O)NS(=O)(=O)c2ccccc2)CCN1C(=O)Cc1ccc(-c2ccccc2)cc1` (stereo unspecified): the activation was -1.08%.

As to `Cc1ccc(-n2c(C)cc(/C=C(\C#N)C(=O)NCC3CCCO3)c2C)cc1` (stereo unspecified), the activation is -2.19%.

For `COc1ccc(-n2nnnc2SCC(=O)NCc2cccs2)cc1`, the activation is -3.21%.

`O=C(NCc1ccco1)c1cccc(-c2ccc3nncn3c2)c1`: the activation was 1.37%.

As to `Cc1ccc(S(=O)(=O)N/N=C\c2cc3c(cc2[N+](=O)[O-])OCO3)cc1`, the activation is -2.43%.

Consider `COc1cccc2sc(N(CCCN(C)C)C(=O)C(c3ccccc3)c3ccccc3)nc12`, for which the activation was 11.3% (active).

Take `O=C(Nc1ccccc1)c1ccccc1Br`: the activation was 0.3%.

As for `CCc1nc2ccc(C(=O)Nc3cccc(OC)c3)cn2c1N(CCC(C)C)CCN(C)C`, the activation was 0.02%.

For `CC1(C(=O)NS(=O)(=O)c2cccc(F)c2)CCN1C(=O)Cc1ccc(Cl)cc1Cl` (stereo unspecified), the activation is -2.74%.

As for `Clc1ccccc1Nc1nc(NCc2cccs2)nc2ccsc12`, the activation was 15.7% (active).

Take `Cc1ccccc1Cn1c(C)c(C(=O)NCc2cccc(C(F)(F)F)c2)sc1=O`: the activation is 2.6%.

`O=[N+]([O-])c1cccc(C=NN=Cc2ccccc2O)c1`: the activation was 9.24% (active).

Consider `COC(=O)c1c(C)[nH]c(C(=O)NCCc2ccc(S(N)(=O)=O)cc2)c1C`, for which the activation was 0.27%.
